From PubChem BioAssay AID1159580 (chemical genetic matrix, 2015)
The campaign covered roughly 5,500 compounds. About 2,000 (36%) were called active. About 18% were inconclusive and are not listed. Cut-off read from the data, not from the text of the source: active = normalized growth mostly below about 0.91 (no sharp cut-off); inconclusive = no clear call, values can overlap the other calls; inactive = mostly above about 0.92. Some of the results follow.

Experiment: chemical genetic growth profiling, strain panel (AID 1159580);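 note: tested at 20 µM; growth read once vehicle control cultures reached saturation at 30 °C; 1 = growth at the plate median or of vehicle wells; lower values mean less growth of the strain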
Settings: growth OD

Measured: normalized growth

Nc1nc2ncc(=O)[nH]c2c(=O)[nH]1
inactive: S. cerevisiae deletion strains, locus YJR075W, strain HOC1, stronger effect = lower value 1.02 | S. cerevisiae deletion strains, locus YKL009W, strain mrt4, stronger effect = lower value 0.973 | S. cerevisiae deletion strains, locus YKL068W, stronger effect = lower value 0.981 | S. cerevisiae deletion strains, locus YKL085W, strain MDH1 (second series), stronger effect = lower value 0.991 | S. cerevisiae deletion strains, locus YKL085W, strain MDH1, stronger effect = lower value 0.991 | S. cerevisiae deletion strains, locus YKL160W, strain elf1, stronger effect = lower value 0.975 | S. cerevisiae deletion strains, locus YKL190W, strain CNB1, stronger effect = lower value 0.991 | S. cerevisiae deletion strains, locus YKR001C, strain vps1, stronger effect = lower value 0.999 | S. cerevisiae deletion strains, locus YKR026C, strain gcn3, stronger effect = lower value 0.977 | S. cerevisiae deletion strains, locus YKR091W, strain srl3, stronger effect = lower value 0.979 | S. cerevisiae deletion strains, locus YLL001W, strain dnm1, stronger effect = lower value 0.946 | S. cerevisiae deletion strains, locus YLL026W, stronger effect = lower value 0.982 | S. cerevisiae deletion strains, locus YLL041C, strain sdh2, stronger effect = lower value 0.976 | S. cerevisiae deletion strains, locus YLR027C, strain aat2, stronger effect = lower value 0.984 | S. cerevisiae deletion strains, locus YLR039C, strain RIC1, stronger effect = lower value 0.997 | S. cerevisiae deletion strains, locus YLR058C, strain SHM2, stronger effect = lower value 0.996 | S. cerevisiae deletion strains, locus YLR102C, strain apc9, stronger effect = lower value 0.984 | S. cerevisiae deletion strains, locus YLR113W, strain HOG1, stronger effect = lower value 0.941 | S. cerevisiae deletion strains, locus YLR221C, strain rsa3, stronger effect = lower value 0.977 | S. cerevisiae deletion strains, locus YLR258W, strain gsy2, stronger effect = lower value 0.982 | S. cerevisiae deletion strains, locus YLR262C, strain YPT6 (second series), stronger effect = lower value 0.986 | S. cerevisiae deletion strains, locus YLR262C, strain YPT6, stronger effect = lower value 0.994 | S. cerevisiae deletion strains, locus YLR268W, strain sec22, stronger effect = lower value 1.01 | S. cerevisiae deletion strains, locus YLR320W, strain mms22, stronger effect = lower value 0.972 | S. cerevisiae deletion strains, locus YLR330W, strain CHS5, stronger effect = lower value 0.992 | S. cerevisiae deletion strains, locus YLR342W, strain FKS1 (second series), stronger effect = lower value 0.997 | S. cerevisiae deletion strains, locus YLR342W, strain FKS1, stronger effect = lower value 0.987 | S. cerevisiae deletion strains, locus YLR357W, strain rsc2, stronger effect = lower value 0.967 | S. cerevisiae deletion strains, locus YLR370C, strain arc18, stronger effect = lower value 0.965 | S. cerevisiae deletion strains, locus YLR371W, strain rom2, stronger effect = lower value 0.976 | S. cerevisiae deletion strains, locus YLR384C, strain iki3, stronger effect = lower value 0.968 | S. cerevisiae deletion strains, locus YLR418C, strain cdc73, stronger effect = lower value 1.05 | S. cerevisiae deletion strains, locus YML016C, strain PPZ1, stronger effect = lower value 1 | S. cerevisiae deletion strains, locus YML032C, strain rad52, stronger effect = lower value 0.967 | S. cerevisiae deletion strains, locus YML120C, strain ndi1, stronger effect = lower value 0.972 | S. cerevisiae deletion strains, locus YML124C, strain tub3, stronger effect = lower value 0.998 | S. cerevisiae deletion strains, locus YMR058W, strain fet3, stronger effect = lower value 0.988 | S. cerevisiae deletion strains, locus YMR078C, strain ctf18, stronger effect = lower value 0.979 | S. cerevisiae deletion strains, locus YMR125W, strain sto1, stronger effect = lower value 0.969 | S. cerevisiae deletion strains, locus YMR129W, stronger effect = lower value 0.972 | S. cerevisiae deletion strains, locus YMR205C, strain PFK2, stronger effect = lower value 0.967 | S. cerevisiae deletion strains, locus YMR223W, strain ubp8, stronger effect = lower value 0.989 | S. cerevisiae deletion strains, locus YMR231W, strain pep5, stronger effect = lower value 0.979 | S. cerevisiae deletion strains, locus YMR263W, strain SAP30, stronger effect = lower value 1.01 | S. cerevisiae deletion strains, locus YMR307W, strain GAS1, stronger effect = lower value 1 | S. cerevisiae deletion strains, locus YNL067W, strain RPL9B, stronger effect = lower value 1.03 | S. cerevisiae deletion strains, locus YNL071W, strain lat1, stronger effect = lower value 0.984 | S. cerevisiae deletion strains, locus YNL128W, strain TEP1, stronger effect = lower value 1.03 | S. cerevisiae deletion strains, locus YNL153C, strain GIM3, stronger effect = lower value 1.01 | S. cerevisiae deletion strains, locus YNL183C, strain NPR1, stronger effect = lower value 0.942 | S. cerevisiae deletion strains, locus YNL209W, strain ssb2, stronger effect = lower value 0.993 | S. cerevisiae deletion strains, locus YNL233W, strain BNI4, stronger effect = lower value 1.01 | S. cerevisiae deletion strains, locus YNL248C, strain rpa49, stronger effect = lower value 0.98 | S. cerevisiae deletion strains, locus YNL250W, strain rad50, stronger effect = lower value 0.987 | S. cerevisiae deletion strains, locus YNL271C, strain bni1, stronger effect = lower value 0.995 | S. cerevisiae deletion strains, locus YNL298W, strain CLA4, stronger effect = lower value 1 | S. cerevisiae deletion strains, locus YNL307C, strain MCK1, stronger effect = lower value 0.991 | S. cerevisiae deletion strains, locus YNL322C, strain KRE1 (second series), stronger effect = lower value 0.967 | S. cerevisiae deletion strains, locus YNL322C, strain KRE1, stronger effect = lower value 1.01 | S. cerevisiae deletion strains, locus YNR049C, strain mso1, stronger effect = lower value 0.973 | S. cerevisiae deletion strains, locus YNR052C, strain pop2, stronger effect = lower value 0.983 | S. cerevisiae deletion strains, locus YOL006C, strain TOP1, stronger effect = lower value 1.11 | S. cerevisiae deletion strains, locus YOL012C, strain htz1 0.879 | S. cerevisiae deletion strains, locus YOL147C, strain pex11, stronger effect = lower value 0.978 | S. cerevisiae deletion strains, locus YOR001W, strain rrp6, stronger effect = lower value 0.986 | S. cerevisiae deletion strains, locus YOR061W, strain CKA2, stronger effect = lower value 1.01 | S. cerevisiae deletion strains, locus YOR069W, strain VPS5, stronger effect = lower value 1 | S. cerevisiae deletion strains, locus YOR070C, strain gyp1, stronger effect = lower value 0.983 | S. cerevisiae deletion strains, locus YOR080W, strain dia2, stronger effect = lower value 0.978 | S. cerevisiae deletion strains, locus YOR083W, strain WHI5, stronger effect = lower value 0.966 | S. cerevisiae deletion strains, locus YOR106W, strain vam3, stronger effect = lower value 0.988 | S. cerevisiae deletion strains, locus YOR136W, strain idh2, stronger effect = lower value 0.987 | S. cerevisiae deletion strains, locus YOR144C, strain elg1, stronger effect = lower value 0.989 | S. cerevisiae deletion strains, locus YOR184W, strain ser1, stronger effect = lower value 0.968 | S. cerevisiae deletion strains, locus YOR231W, strain MKK1, stronger effect = lower value 0.938 | S. cerevisiae deletion strains, locus YOR265W, strain rbl2, stronger effect = lower value 0.981 | S. cerevisiae deletion strains, locus YOR270C, strain vph1, stronger effect = lower value 0.951 | S. cerevisiae deletion strains, locus YOR290C, strain snf2, stronger effect = lower value 0.911 | S. cerevisiae deletion strains, locus YOR316C, strain cot1, stronger effect = lower value 0.985 | S. cerevisiae deletion strains, locus YPL051W, strain arl3, stronger effect = lower value 0.984 | S. cerevisiae deletion strains, locus YPL055C, strain LGE1, stronger effect = lower value 1.02 | S. cerevisiae deletion strains, locus YPL078C, strain atp4, stronger effect = lower value 0.97 | S. cerevisiae deletion strains, locus YPL106C, strain sse1, stronger effect = lower value 0.948 | S. cerevisiae deletion strains, locus YPL240C, strain hsp82, stronger effect = lower value 0.984 | S. cerevisiae deletion strains, locus YPL241C, strain CIN2, stronger effect = lower value 0.994 | S. cerevisiae deletion strains, locus YPL256C, strain CLN2, stronger effect = lower value 0.963 | S. cerevisiae deletion strains, locus YPR119W, strain clb2, stronger effect = lower value 0.974 | S. cerevisiae deletion strains, locus YPR141C, strain kar3, stronger effect = lower value 0.975 | S. cerevisiae deletion strains, locus YPR163C, strain tif3, stronger effect = lower value 0.988 | S. cerevisiae deletion strains, locus YPR167C, strain met16, stronger effect = lower value 1 | S. cerevisiae deletion strains, strain wtn01, stronger effect = lower value 0.994 | S. cerevisiae strains, strain wild type, stronger effect = lower value 1
